According to PubChem BioAssay (NCATS):
Inconclusive results are not listed. Unless noted, calls come from the whole dose curve; as a rule, active = well fitted curve in either direction with a large enough effect (not every such curve was filed as active); inconclusive = small, poorly fitted or top-dose-only effect, or another doubt; inactive = flat fitted curve, though single readings scatter.

test system: not listed separately; assay: NFAT Signaling Pathway (AID 444); details: Jurkat NFAT-bla M1, carbachol, beta-lactamase ratio, 5 h; at 7.69 µM (top of the series) unless noted;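 note: carbachol stimulus at about its EC50 of 1 µM final; % is set by controls: 0 for no effect and ±100 for the full control effect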
Method in brief: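 Jurkat cells with NFAT-driven β-lactamase reporter and co-expressed M1 receptor, stimulated with carbachol (final 1 uM, ~EC50), compound titration, 5 h at 37 °C. CCF4 loaded 1 h at RT; 460/530 nm ratio gave %activity and AC50.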

Activity change, negative = inhibition, inactive:
Clc1ccccc1-c1nc(-n2ccnc2)c2ccccc2n1 -17.9%, COc1ccccc1CNc1ncncc1-c1ccccc1C(F)(F)F -21.7%, c1ccc(Nc2nc(-c3cccnc3)nc3ccccc23)cc1 17%, c1ccc(CNc2nc(-c3cccnc3)nc3ccccc23)cc1 -17.2%, CN(C)c1ncc2nc(CCc3ccccc3)c(=O)n(CCc3ccccc3)c2n1 -22.4%, COc1ccc(-n2c(=O)c(-c3cccs3)nc3cnc(N4CCN(C)CC4)nc32)cc1 4.91%, CCNc1ncc2ncc(=O)n(Cc3cccc(OC)c3)c2n1 8.9%, CCNc1ncc2nc(CCc3ccccc3)c(=O)n(Cc3cccc(OC)c3)c2n1 -6.29%, Cn1c(=O)c(-c2ccccc2)nc2cnc(N3CCOCC3)nc21 3.19%, Cn1c(=O)c(-c2ccc(Cl)cc2)nc2cncnc21 -0.619%, COc1cccc(Cn2c(=O)c(CCc3ccccc3)nc3cnc(N(C)C)nc32)c1 6.19%, c1ccc2c(NCCN3CCOCC3)nc(-c3ccoc3)nc2c1 -7.47%, Cc1nc2cnc(N3CCN(C)CC3)nc2n(CCc2ccccc2)c1=O -16.9%, CN(C)c1ncc2nc(CCc3ccccc3)c(=O)n(CCC#N)c2n1 -3.25%

test system: not listed separately; assay: Stat Signaling Pathway (AID 446); details: ME-180 (cervical carcinoma) SIE beta-lactamase reporter, IL-6 stimulated, 5 h; series mostly up to 7.69 µM; activity, negative = inhibition: at the top concentration;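 note: ME-180 cervical cancer cells given 40 pM IL-6 alongside compound; SIE-controlled beta-lactamase reporter measured as 460/530 nm FRET emission ratio; % is set by controls: 0 for no effect and ±100 for the full control effect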
Method in brief: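 Emission at 460 and 530 nm (excitation 405 nm) reports SIE-controlled beta-lactamase in ME-180 cells. Cells received compound with 40 pM IL-6 for 5 hrs at 37 C; data scaled between 300 pM IL-6 and 125 nM JAK-inhibitor controls.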

activity, negative = inhibition, inactive:
Clc1ccccc1-c1nc(-n2ccnc2)c2ccccc2n1 -4.99%, COc1ccccc1CNc1ncncc1-c1ccccc1C(F)(F)F 12.8%, c1ccc(Nc2nc(-c3cccnc3)nc3ccccc23)cc1 -9.23%, c1ccc(CNc2nc(-c3cccnc3)nc3ccccc23)cc1 -6.68%, CN(C)c1ncc2nc(CCc3ccccc3)c(=O)n(CCc3ccccc3)c2n1 -4.42%, COc1ccc(-n2c(=O)c(-c3cccs3)nc3cnc(N4CCN(C)CC4)nc32)cc1 8.43%, CCNc1ncc2ncc(=O)n(Cc3cccc(OC)c3)c2n1 -21%, CCNc1ncc2nc(CCc3ccccc3)c(=O)n(Cc3cccc(OC)c3)c2n1 -8.37%, Cn1c(=O)c(-c2ccccc2)nc2cnc(N3CCOCC3)nc21 -7.68%, Cn1c(=O)c(-c2ccc(Cl)cc2)nc2cncnc21 0.164%, COc1cccc(Cn2c(=O)c(CCc3ccccc3)nc3cnc(N(C)C)nc32)c1 -1.83%, c1ccc2c(NCCN3CCOCC3)nc(-c3ccoc3)nc2c1 3.46%, Cc1nc2cnc(N3CCN(C)CC3)nc2n(CCc2ccccc2)c1=O -12.6%, CN(C)c1ncc2nc(CCc3ccccc3)c(=O)n(CCC#N)c2n1 -12%

target: Glucocorticoid receptor (Homo sapiens) (UniProt P04150); assay: GR-GFP Redistribution (AID 450;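 active = compounds whose dose series gives a full or clear partial fitted curve of increased nuclear translocation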; note: potency is the fitted concentration of half-maximal effect); details: U2OS GR-GFP nuclear translocation, laser cytometry, 2 h
Sequence (P04150 whole entry, looked up, the tested form may be a part): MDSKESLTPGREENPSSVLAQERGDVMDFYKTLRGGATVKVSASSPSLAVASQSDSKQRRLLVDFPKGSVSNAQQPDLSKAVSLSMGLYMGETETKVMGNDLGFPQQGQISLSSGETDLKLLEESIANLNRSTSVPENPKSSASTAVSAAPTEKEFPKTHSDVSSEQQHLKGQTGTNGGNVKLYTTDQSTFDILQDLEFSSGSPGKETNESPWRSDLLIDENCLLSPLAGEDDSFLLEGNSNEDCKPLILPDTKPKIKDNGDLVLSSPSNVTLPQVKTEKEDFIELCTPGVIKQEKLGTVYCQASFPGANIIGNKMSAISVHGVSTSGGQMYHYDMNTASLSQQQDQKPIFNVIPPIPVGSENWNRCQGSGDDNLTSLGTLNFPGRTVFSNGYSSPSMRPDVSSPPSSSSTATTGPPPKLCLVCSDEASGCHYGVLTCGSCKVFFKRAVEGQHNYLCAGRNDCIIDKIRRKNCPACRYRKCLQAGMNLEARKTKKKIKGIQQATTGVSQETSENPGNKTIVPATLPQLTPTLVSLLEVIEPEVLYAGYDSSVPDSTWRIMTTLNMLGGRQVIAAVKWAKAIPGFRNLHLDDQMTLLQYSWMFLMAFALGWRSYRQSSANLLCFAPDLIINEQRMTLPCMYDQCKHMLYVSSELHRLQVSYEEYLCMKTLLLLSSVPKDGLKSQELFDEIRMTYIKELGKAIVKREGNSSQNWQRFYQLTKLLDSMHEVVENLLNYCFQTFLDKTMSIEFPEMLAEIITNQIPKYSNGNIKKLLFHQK

Potency, inactive:
Clc1ccccc1-c1nc(-n2ccnc2)c2ccccc2n1 > 46 µM, O=c1ccc2cc3ccoc3cc2o1 > 46 µM, COc1ccccc1CNc1ncncc1-c1ccccc1C(F)(F)F > 46 µM, c1ccc(Nc2nc(-c3cccnc3)nc3ccccc23)cc1 > 46 µM, c1ccc(CNc2nc(-c3cccnc3)nc3ccccc23)cc1 > 46 µM, CN(C)c1ncc2nc(CCc3ccccc3)c(=O)n(CCc3ccccc3)c2n1 > 9.22 µM, COc1ccc(-n2c(=O)c(-c3cccs3)nc3cnc(N4CCN(C)CC4)nc32)cc1 > 9.22 µM, CCNc1ncc2ncc(=O)n(Cc3cccc(OC)c3)c2n1 > 9.22 µM, CCNc1ncc2nc(CCc3ccccc3)c(=O)n(Cc3cccc(OC)c3)c2n1 > 9.22 µM, Cn1c(=O)c(-c2ccccc2)nc2cnc(N3CCOCC3)nc21 > 9.22 µM, Cn1c(=O)c(-c2ccc(Cl)cc2)nc2cncnc21 > 9.22 µM, COc1cccc(Cn2c(=O)c(CCc3ccccc3)nc3cnc(N(C)C)nc32)c1 > 9.22 µM, c1ccc2c(NCCN3CCOCC3)nc(-c3ccoc3)nc2c1 > 46 µM, Cc1nc2cnc(N3CCN(C)CC3)nc2n(CCc2ccccc2)c1=O > 9.22 µM, CN(C)c1ncc2nc(CCc3ccccc3)c(=O)n(CCC#N)c2n1 > 9.22 µM

target: Glucocorticoid receptor (Homo sapiens) (UniProt P04150); assay: GR-EFC Redistribution (AID 451; calls by dose curve; note: potency is the fitted concentration of half-maximal effect); details: CHO-K1 GR-EFC translocation, beta-gal luminescence, 2 h
Method in brief: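 CHO-K1 cells expressing nuclear EA and GR-ED fragments of b-gal; compounds titrated up to 46 uM final, 2 h at 37 C. GR nuclear translocation read as complemented b-gal luminescence after 1 h RT detection.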

Potency, inactive:
O=c1ccc2cc3ccoc3cc2o1 > 46 µM, c1ccc(Nc2nc(-c3cccnc3)nc3ccccc23)cc1 > 46 µM, c1ccc(CNc2nc(-c3cccnc3)nc3ccccc23)cc1 > 46 µM, CN(C)c1ncc2nc(CCc3ccccc3)c(=O)n(CCc3ccccc3)c2n1 > 46 µM, COc1ccc(-n2c(=O)c(-c3cccs3)nc3cnc(N4CCN(C)CC4)nc32)cc1 > 46 µM, CCNc1ncc2ncc(=O)n(Cc3cccc(OC)c3)c2n1 > 46 µM, CCNc1ncc2nc(CCc3ccccc3)c(=O)n(Cc3cccc(OC)c3)c2n1 > 46 µM, Cn1c(=O)c(-c2ccccc2)nc2cnc(N3CCOCC3)nc21 > 46 µM, Cn1c(=O)c(-c2ccc(Cl)cc2)nc2cncnc21 > 46 µM, COc1cccc(Cn2c(=O)c(CCc3ccccc3)nc3cnc(N(C)C)nc32)c1 > 46 µM, c1ccc2c(NCCN3CCOCC3)nc(-c3ccoc3)nc2c1 > 46 µM, Cc1nc2cnc(N3CCN(C)CC3)nc2n(CCc2ccccc2)c1=O > 46 µM, CN(C)c1ncc2nc(CCc3ccccc3)c(=O)n(CCC#N)c2n1 > 46 µM
